D3 antag: antagonists of human D3 dopamine receptor; P35462; D3R cells, DiscoveRx beta-arrestin luminescence, antagonist mode; stronger effect = lower value; max response, negative = inhibition, %; actives 2.5% (n = 360,000); in the data active = max response below about -50%; inconclusive = no clear call, values can overlap the other calls
Target sequence (P35462 whole entry, looked up): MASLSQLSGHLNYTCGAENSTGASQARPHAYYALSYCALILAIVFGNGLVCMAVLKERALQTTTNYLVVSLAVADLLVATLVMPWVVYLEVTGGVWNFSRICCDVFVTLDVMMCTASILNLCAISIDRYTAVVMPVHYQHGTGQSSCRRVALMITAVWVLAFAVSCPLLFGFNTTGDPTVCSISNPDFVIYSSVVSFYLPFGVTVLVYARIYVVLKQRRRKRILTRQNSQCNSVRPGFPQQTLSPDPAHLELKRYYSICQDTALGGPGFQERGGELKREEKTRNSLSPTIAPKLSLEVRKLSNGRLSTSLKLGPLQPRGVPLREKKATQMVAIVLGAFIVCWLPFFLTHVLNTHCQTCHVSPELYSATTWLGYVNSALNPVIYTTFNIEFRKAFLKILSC
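Cells plated overnight at 1500 cells/well, then exposed to library compounds with dopamine controls for 90 minutes at 37 degrees C. DiscoveRx reagent added for 30–60 minutes at room temperature; luminescence read, quantitative HTS format.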
ATXN viability: reduces viability in counter-screen for ATXN expression inhibitors. S2 cells (HEK-293 line with an ATXN2-luciferase reporter) viability, CellTiter-Fluor protease fluorescence, 24 h. actives 0.49% (n = 400,000). Potency, µM (highest dose often 56.7 µM), actives largely listed as cytotoxic; also: nearly all actives have a fitted effect of over 40% in size
ATXN2 expr inh: ATXN2 expression inhibition; Potency, µM (doses to about 57 µM), most hits filed as inhibitors; HEK-293 ATXN2-luciferase reporter, luminescence, 24 h; actives 0.72% (n = 360,000); AID 1745845; also: nearly all actives have a fitted effect of over 55% in size
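qHTS (up to 57 uM final) was run with 24 h compound exposure of reporter cells at 37 °C. Each well was multiplexed: SteadyGlo luminescence measured ATXN2-luciferase expression after a fluorogenic Gly-Phe-AFC viability readout (25 uM final).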
TGFb inhibitor: TGF-b pathway inhibition | HepG2 CAGA-GFP TGF-b/SMAD3 reporter, GFP fluorescence, 18 h; TGF-beta stimulated, 500 pg/mL final | Potency, µM (highest dose often 46.1 µM), usual class: inhibitors | actives 1.2% (n = 410,000) | AID 588855; also: nearly all actives have a fitted effect of over 65% in size
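First, reporter cells (HEPG2 CAGA-GFP) rested 2 h at 37 degrees C. Next, compounds were pinned in and TGF-beta added to 500 pg/mL final. After 18 h, GFP was imaged per cell and summed per well.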
D3 ag: D3 dopamine receptor (human) agonism; max activation, %; D3R DiscoveRx beta-arrestin cells, luminescence, 90 min; actives 0.58% (n = 410,000); P35462; in the data active = max activation above about 30%
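Agonist-mode cell screen: cells plated at 1500/well and incubated overnight at 37 °C, then exposed to library compounds for 90 min at 37 °C. Detection reagent was added for 30–60 min at room temperature, and luminescence was read.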
HepG2 viability: HepG2 cytotoxicity, counter-screen for TGF-b inhibitors; Potency, µM (highest dose often 46.1 µM), actives largely listed as cytotoxic; HepG2 CAGA-GFP viability, ATP luminescence, 18 h; actives 0.76% (n = 410,000)
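HepG2 CAGA-GFP cells (1000/well, DMEM with 1% FBS) received compound, then TGF-beta at 500 pg/mL final, and were incubated 18 hours at 37 degrees C. Viability was read by CellTiter-Glo luminescence. Media-only wells were set as complete cell-killing and DMSO as no toxicity.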
Large screens that a line does not name were inactive. Only some compounds are listed: those with a hit (about 4.7% of all), similar ones and a draw of the others. Unless noted, calls follow the shape of the dose curve; as a rule, active = well fitted curve in the direction sought with a large enough effect; inconclusive = small, poorly fitted or top-dose-only effect, or another doubt; inactive = no such curve, though single readings can be large; an effect the other way counts as inactive or inconclusive.

COC(=O)c1sc2ccccc2c1NC(=O)c1ccc(S(=O)(=O)N2CCCCC2)cc1	D3 ag 38
COc1ccccc1C(=O)Nc1ccccc1C(=O)OCc1cc(=O)n2c(C)csc2n1	none (no result: D3 antag, ATXN viability, ATXN2 expr inh)
Cc1nn(CC(O)Cn2c3c(c4ccccc42)CCN(C)C3=O)c(C)c1Br (configuration not stated)	none
CCCCCc1cc(=O)oc2c(C(CCN3CCCCC3)c3ccc4c(c3)OCO4)c(OC)cc(OC)c12 (configuration not stated)	ATXN viability 18µM, ATXN2 expr inh 32µM, TGFb inhibitor 18µM
C[C@@H]1C[C@H]2[C@@H]3CCC4=CC(=O)C=C[C@]4(C)[C@@]3(F)[C@@H](O)C[C@]2(C)[C@@]1(O)C(=O)COC(=O)c1cccc(S(=O)(=O)O)c1	none (no result: D3 antag, ATXN viability, ATXN2 expr inh, TGFb inhibitor, HepG2 viability)
Cc1ccc(OCCCN(C)C)c(Br)c1	none
Cc1ccc2nc(/C(C#N)=C/c3ccc(-c4ccccc4C(=O)O)o3)[nH]c2c1	none (no result: ATXN viability, ATXN2 expr inh)
CN1CCN(C(=O)CC23CC4CC(CC(C4)C2)C3)CC1	D3 antag -78.0
COC(=O)N/N=C/c1cc([N+](=O)[O-])cc(Br)c1O	D3 antag -98, ATXN2 expr inh inconclusive
Cc1ccc2cccc(NC(=O)c3ccc(-c4ccc(Cl)cc4Cl)o3)c2n1	none (no result: D3 antag)
O=C(C[C@H]1C/C=C\C[C@@H](Cc2ccc(F)cc2)C(=O)O[C@H](c2ccccc2)CNC1=O)NCCO	HepG2 viability 12.6µM
CC(=O)c1ccc(N2CCN(c3ccc(NC(=O)c4cccs4)cc3C(=O)O)CC2)cc1	TGFb inhibitor inconclusive (no result: D3 antag)
O=S1(=O)CCOC[C@H](c2ccccc2)N1Cc1cccc(Cl)c1	D3 antag -59
Cc1[nH]c2ccccc2c1/C=N/NC(=O)c1cc(C(C)(C)C)[nH]n1	D3 antag -58.8
O=C(N/N=C/c1cc2c(cc1Br)OCO2)c1cc2ccccc2o1	D3 antag -106.7
O=C(/C=C/c1cccc([N+](=O)[O-])c1)NCCSCc1ccccc1Cl	none
O=C(Nc1cccc(Cl)c1)Nc1nc(-c2ccc(Cl)cc2)cs1	TGFb inhibitor inconclusive
CC1CCN(C(=O)CSc2c3c(nc4ccc(Cl)cc24)CCCC3)CC1	TGFb inhibitor 16µM, D3 ag 69 (no result: D3 antag, ATXN viability, ATXN2 expr inh)
Oc1ccccc1C1SC(c2ccccc2O)SC(c2ccccc2O)S1 (configuration not stated)	ATXN2 expr inh 20µM, TGFb inhibitor inconclusive, HepG2 viability 22µM (no result: ATXN viability)
C=CCc1ccc(OCCOCCOc2ccc(C)cc2[N+](=O)[O-])c(OC)c1	none
Clc1ccc(Cn2cc3c(n2)-c2cc4ccccc4n2C3)cc1	none (no result: D3 antag, ATXN viability, ATXN2 expr inh, D3 ag)
Cc1ccccc1NC(=O)C(=Cc1ccc(C(=O)O)cc1)C(=O)Nc1ccccc1C	ATXN viability inconclusive, ATXN2 expr inh 11µM, TGFb inhibitor inconclusive
O=C(N/N=C/c1c[nH]c2ccccc12)c1[nH]c2ccc(Br)cc2c1-c1ccccc1	TGFb inhibitor inconclusive
Cc1oc2cc3oc(=O)c(CC(=O)N4CCCCC4)c(C)c3cc2c1C	none (no result: D3 antag, ATXN viability, ATXN2 expr inh)
O=C1CC(C(F)(F)F)=NN1	D3 ag 33
COc1ccc(Cl)cc1N(CC(=O)N1CCN(Cc2ccccc2)CC1)S(C)(=O)=O	D3 antag -57
COc1ccc(Cc2noc(CN(C)CCN3CCc4ccccc4C3)n2)cc1OC	D3 antag inconclusive (no result: ATXN viability, ATXN2 expr inh)
CN1C2CCC1/C(=C\c1ccccc1)C(=O)/C2=C\c1ccccc1	ATXN viability inconclusive, ATXN2 expr inh 25.1µM
Cc1oc(-c2ccccc2NC(=O)c2ccsc2)nc1CN(C)Cc1ccc2c(c1)CCCN2C	none (no result: D3 antag, ATXN2 expr inh, TGFb inhibitor, D3 ag, HepG2 viability)
O=C(NNC(=O)c1ccc(Oc2cc(Cl)cc(Cl)c2)o1)c1ccccc1	ATXN viability inconclusive, TGFb inhibitor 20µM (no result: ATXN2 expr inh)
CC(/C=C/c1ccccc1)=N/NC(=O)c1cccc(Br)c1	D3 antag -53
Cc1cc(Cl)ccc1OCC(=O)N1CCOc2ccc(CN3C[C@@H](C)O[C@@H](C)C3)cc2C1	none (no result: D3 antag, ATXN2 expr inh, TGFb inhibitor, D3 ag, HepG2 viability)
O=C(NCc1ccccc1)c1nc(-c2ccc(Cl)cc2)n2c1CCCCC2	ATXN viability inconclusive, TGFb inhibitor 11µM (no result: D3 antag)
CCn1c(=O)cc(SCC(=O)N2CCN(c3cc(C)ccc3C)CC2)c2ccccc21	ATXN2 expr inh inconclusive, TGFb inhibitor inconclusive (no result: D3 antag, ATXN viability)
COc1cc(OC)c(N(C)C(=O)c2cc3c(s2)-c2ccccc2OC3)cc1Cl	TGFb inhibitor inconclusive (no result: D3 antag)
CCNC(=O)[C@@H]1CCCN1C(=O)[C@H](CCCN=C(N)N)NC(=O)[C@H](CC(C)C)NC(=O)[C@@H](Cc1c[nH]c2ccccc12)NC(=O)[C@H](Cc1ccc(O)cc1)NC(=O)[C@H](CO)NC(=O)[C@H](Cc1c[nH]c2ccccc12)NC(=O)[C@H](Cc1cnc[nH]1)NC(=O)[C@@H]1CCC(=O)N1	none (no result: D3 antag, ATXN viability, ATXN2 expr inh, TGFb inhibitor, HepG2 viability)
Cn1nnnc1Sc1ncnc2scc(-c3ccccc3C(F)(F)F)c12	ATXN viability inconclusive, ATXN2 expr inh inconclusive, TGFb inhibitor inconclusive (no result: D3 antag, D3 ag)
Cc1nc2ccc(S(=O)(=O)N(C)CC(=O)Nc3cccc(C(F)(F)F)c3)cc2s1	none (no result: D3 antag, ATXN viability, ATXN2 expr inh, TGFb inhibitor)
O=C(Cn1nc(-c2ccc(Cl)cc2)ccc1=O)NCCc1ccccc1	none (no result: D3 antag)
C[C@H](Cn1cnc2c(N)ncnc21)OCP(=O)(O)O	none (no result: D3 antag, ATXN viability, TGFb inhibitor, D3 ag, HepG2 viability)
COc1cc2c3nnc(-c4ccccc4)c-3cn(Cc3ccc(F)cc3)c2cc1OC	ATXN2 expr inh inconclusive, HepG2 viability 22.4µM (no result: ATXN viability)
O=C(CCSc1nc2ccccc2s1)N/N=C/c1c(O)ccc2ccccc12	ATXN2 expr inh 3.2µM
O=C(NCCC1=CCCCC1)C1CCN(C(=O)c2ccc(Cl)cc2)CC1	D3 antag -130.5
COC(=O)C1CCN(Cc2cn(-c3ccccc3)nc2-c2ccc3c(c2)OCO3)CC1	D3 antag -69
O=C(Nc1ccc(Cl)c(S(=O)(=O)N2CCOCC2)c1)c1cn2ccccc2n1	none
CCCN(CCC)CCCNC(=O)c1ccc2c(c1)N(CC)C(=O)c1ccccc1S2=O (configuration not stated)	D3 antag -93.4
COc1ccc(C(=O)OCC(=O)N2CCCC2=O)c(OC)c1	D3 antag -56
Cc1ccc(-c2nn(-c3ccccc3)cc2CO)cc1	none
COc1cc2c3nnc(-c4ccc(F)cc4)c-3cn(Cc3cccc(C)c3)c2cc1OC	ATXN2 expr inh inconclusive
CN1CCN(/C(=N\O)c2nonc2N)CC1	D3 antag -68

Screening results from PubChem BioAssay.
